# The list is not random: actives were taken first. Their share in the collection is about 19%.
# TDP1 cell noCPT: qHTS for Inhibitors of human tyrosyl-DNA phosphodiesterase 1 (TDP1): qHTS in cells in absence of CPT. DT40 Tdp1-/- hTDP1 cells, no CPT, ATP luminescence, 48 h. Potency, µM (series often up to 46.2 µM), for the others: at the highest dose activity change, negative = growth inhibition, hits mostly inhibitors. 420,000 tested, 15% active; also: potency is read from the fitted curve at half-maximal effect; % is scaled to controls: 0 for no effect and ±100 for the full control effect; nearly all actives have a fitted effect of over 55% in size
#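 Cells were dispensed at 400 per well, compounds added by pin tool, plates incubated ≥48 hr at 37 °C, then CellTiter-Glo added for 30 min at room temperature before luminescence reading. Line: DT40 Tdp1-/- complemented with hTDP1; camptothecin omitted.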
# SW480 rereplic: induces DNA re-replication in SW480 colon adenocarcinoma cells. Potency, µM (doses to about 46.1 µM), without a hit: at the highest dose re-replication activation, most hits filed as activators. SW480 DNA re-replication, Hoechst DNA content imaging, 48 h. 340,000 tested, 1.8% active; also: potency is read from the fitted curve at half-maximal effect; % of control where 0% means no effect; nearly all actives have a fitted effect of over 55% in size
#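 250 cells/well; 23 nL cpd via pin tool; 48 hr, 37 C, 5% CO2; Hoechst 40 min; imager read of total nuclear intensity, ex 405/em 500-530 nm.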
# Chronic BCR inh: inhibitors of chronic active B-cell receptor signaling | ABC-DLBCL IkBa-CBG/CBR reporter, luminescence ratio, 4 h | Potency, µM (doses to about 46.1 µM), inactives show top-dose activity change, negative = inhibition, most hits filed as inhibitors | 340,000 tested, 0.05% active; active = well fitted inhibition curve with a large enough effect in the signal ratio, with a control signal flat, not every such curve was filed as active; inconclusive = small, poorly fitted or top-dose-only effect, or effect the other way, or a change in a side signal; the % refers to the signal ratio;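 also: potency is read from the fitted curve at half-maximal effect; plate controls were basal doxycycline-induced cells for no effect and cells given 10 µM MG132 for full effect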
#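 Compounds up to 46 uM were incubated four hours with TMD8 cells whose green CBG68 luciferase is fused to IkappaBalpha; red CBR luminescence normalised the signal, and concentration-effect curves were fitted to fusion, red and ratio data.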
# MCF10A rereplic: DNA re-replication induction in MCF 10a cells. Potency, µM (titrated, usually from 46.1 µM), for the others: top-dose activity, positive = re-replication, actives largely listed as activators. 350,000 tested, 2.9% active. MCF 10A DNA re-replication, Hoechst nuclear intensity, 48 h; also: potency is read from the fitted curve at half-maximal effect; % of control where 0% means no effect; nearly all actives have a fitted effect of over 50% in size
# TDP1 cell CPT: growth inhibition of DT40 Tdp1-/-;hTDP1 cells with camptothecin (screen for TDP1 inhibitors); chicken DT40 Tdp1-/-;hTDP1 cells + 20 nM CPT, ATP luminescence, 48 h; Potency, µM (highest dose often 46.2 µM), without a hit: top-dose activity change, negative = growth inhibition, usual class: inhibitors; 420,000 tested, 12% active; also: potency is read from the fitted curve at half-maximal effect; % is scaled to controls: 0 for no effect and ±100 for the full control effect; nearly all actives have a fitted effect of over 55% in size
#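 Cell growth measured by CellTiter-Glo luminescence after a minimum 48 h, 37 C compound exposure with 20 nM CPT in Tdp1-knockout DT40 cells stably expressing hTDP1, seeded 400/well; qHTS titration format.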
# IL1B secr inh: blocks inflammasome-driven IL-1 beta release | THP-1 LPS/ATP IL-1B secretion, AlphaLISA, 16 h; hits give low values | activity change, % at 57.5 µM | 360,000 tested, 4.7% active | AID 743279; in the data active = activity change below about -50%; inconclusive = mostly about -30% to -49%; also: % is scaled to controls: 0 for no effect and ±100 for the full control effect
#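 Secreted IL-1B measured by AlphaLISA bead assay after 16 h compound exposure of THP-1 cells; compounds (final up to 57.5 uM) added 1 h before LPS (250 ng/mL) and ATP (1.25 mM) stimulation; lower signal means less secretion.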
# * = called active by the depositor; ? = inconclusive; · = not tested or not shown; [ ] = remark or other dose. Unless noted, calls follow the shape of the dose curve; as a rule, active = well fitted curve in the direction sought with a large enough effect; inconclusive = small, poorly fitted or top-dose-only effect, or another doubt; inactive = no such curve, though single readings can be large; an effect the other way counts as inactive or inconclusive.
SMILES,TDP1 cell noCPT,SW480 rereplic,Chronic BCR inh,MCF10A rereplic,TDP1 cell CPT,IL1B secr inh
Cc1cc2c(c(=O)o1)C1O[C@](c3ccsc3)(Cc3cc(C#N)ccc31)O2,·,·,14.7%[9.22 µM],·,·,·
Cc1cc(NC(=O)c2ccc(-c3ccccc3[N+](=O)[O-])o2)no1,?,-3.4%,15.2%,1.5%,?,1.1
COc1cc(F)ccc1-c1csc(C(O)c2ccc(F)c(F)c2)n1 (configuration not stated),13µM*,·,·,·,?,-4.8
COc1ccc(S[C@@H](CCN2CC[C@H](O)CCC2=O)c2ccccc2)cc1,?,-93.8%,-3.4%,22.8%,?,-5.1
COc1ccc(OC)c(/C=N/NC(=O)c2cc3c(OC)cc(OC)cc3[nH]2)c1,?,5.4%,?,?,?,?
Cc1[nH]n(-c2ccc([N+](=O)[O-])cc2)c(=O)c1C=NCCc1c[nH]c2ccccc12,?,2.8%,0.7%,0.2%,11.6µM*,8.4
COc1ccccc1-c1csc(C(O)c2cccc(Cl)c2)n1 (configuration not stated),?,·,·,·,20.6µM*,-3.5
CCCCn1nnnc1C(c1cc2ccccc2o1)N1CCN(c2ccncc2)CC1 (configuration not stated),23.1µM*,·,·,·,20.6µM*,-60.8*
CNc1nc(-c2ccccc2)nc(-c2ccc(OC)cc2)c1C#N,3.5%,-6.1%,6.8%,-7.2%,0.4%,0.1
CC(C)c1ccc(CC(=O)N2CCC2(C)C(=O)NCC(C)(C)C)cc1 (configuration not stated),23.1µM*,·,·,·,?,-74.5*
CCOc1ccc(NC(=O)Cn2nnc(C(=O)NCCc3ccccc3)c2N)cc1,-19.5%,·,·,·,4.7%,·
CCOc1ccc(C(=O)NCCn2cc(SCC(=O)Nc3ccccc3)c3ccccc32)cc1,23.1µM*,·,·,·,?,·
CC1(C)CC(=O)C2=C(C1)O[C@@]1(c3ccsc3)Cc3cc(C#N)ccc3C2O1,·,·,11.3%[9.22 µM],·,·,·
N=c1c(S(=O)(=O)c2ccccc2)cc2c(=O)n3ccccc3nc2n1CC1CCCO1 (configuration not stated),?,3.4%,2.9%,-8.0%,?,-19.2
Cc1cccc(N2CCN(C(=O)c3nn(C)c4c3CS(=O)(=O)c3ccccc3-4)CC2)c1C,16.4µM*,?,0.9%,?,13µM*,-5.8
O=C(NNC(=S)NC1CCCCC1)c1ccc(Cl)s1,14.6µM*,-1.1%,?,12.9%,-23.6%,-11.7
Cc1ccccc1NS(=O)(=O)c1ccc(Br)s1,-2.6%,·,·,·,-9.5%,·
Cc1ccc(SC[C@H](c2ccccc2)N2CCN(CCc3ccccc3)CCC2=O)cc1,20.6µM*,0.4%,3.9%,8.2µM*,?,18.1
C/C(Cl)=C\Cn1c(O)c(N=NC(N)=S)c2cc(Br)ccc21,1.64µM*,?,?,?,1.3µM*,98.4
CC1(C)CC(=O)C2=C(C1)OC(N)=C(C#N)C2c1ccoc1 (configuration not stated),13.1%,2.9%,-16.6%,0.2%,1.4%,19.4
Cc1ncc(C[n+]2csc(CCOP(=O)(O)O)c2C)c(N)n1,-10.6%,-4.7%,·,-1.7%,-10.1%,·
COc1ccc(-c2cnc3c(NC(C)=O)cc(-c4ccccc4CN(C)C)cn23)cc1OC,?,·,·,·,?,-22.0
COc1cccc(CNC(=O)C2CCCN(c3nn4c(=O)cc(C)nc4s3)C2)c1 (configuration not stated),-4.5%,-8.0%,?,-10.7%,2.9%,-7.6
COC(=O)c1nc2nc(-c3cccs3)cc(C(F)(F)F)n2n1,-5.7%,0.517µM*,0.2%,-9.7%,8.3%,6.7
N#CCCn1c(=O)c(CCc2ccccc2)nc2cnc(N3CCOCC3)nc21,-1.5%,·,·,·,-2.6%,·
SMILES,TDP1 cell noCPT,SW480 rereplic,Chronic BCR inh,MCF10A rereplic,TDP1 cell CPT,IL1B secr inh
COCC(=O)N1CCC2(CC1)CCN(c1ccc(-c3ccccc3)cc1)CC2,0.206µM*,·,·,·,?,·
Cc1ccc(C)c(CSc2nc(-c3ccccc3F)nc3c2Cc2c(CO)cnc(C)c2O3)c1,-14.3%,·,·,·,-12.4%,·
COc1ccccc1/C=C/[C@@H]1C[C@H]2CN(Cc3cccc(Cl)c3)C(=O)[C@]23CCCN13,20.6µM*,-2.6%,?,21.1%,10.3µM*,0.0
CC1(C)Cc2nc3sc4c(=O)n(CC(=O)NCc5ccccc5)cnc4c3cc2CO1,3.66µM*,?,-8.4%,6.51µM*,4.61µM*,53.0
COc1ccc(-c2noc(CCC(=O)N3CCN(c4ccccc4)CC3)n2)cc1,-22.0%,-17.0%,5.8%,-5.2%,-0.9%,-13.6
CCc1cccc(C)c1NC(=O)NC1COc2ccccc2C1 (configuration not stated),-25.5%,·,·,·,-25.3%,·
Cc1cc(NC(=O)c2ccc(-c3ccccc3F)o2)no1,18.4µM*,-25.1%,14.7%,?,?,-6.9
CC(C)(C)[C@@H]1CCC(=O)N(CC[C@H](N=[N+]=[N-])c2ccccc2)CC1,18.4µM*,-1.0%,?,20.6µM*,?,-23.9
COC(=O)c1ccc(C)c(NC(=O)CCCN2C(=O)NC(C)(C)C2=O)c1,2.8%,-1.7%,3.2%,0.0%,0.3%,4.0
N#CCSc1nnc(SCC#N)s1,5.1%,-1.5%,-8.6%,-4.2%,-2.9%,-71.3*
COc1ccc(NC(=O)CN2C(=O)CSc3ccc(S(=O)(=O)N(C)C)cc32)cc1OC,-16.7%,·,?,·,-13.7%,·
Cc1ccc(Nc2nc(C3CC3)cs2)cc1,·,·,18.9%,·,·,·
Cc1ccc(CNC(=O)C2CN(S(C)(=O)=O)c3cc(Cl)ccc3O2)cc1 (configuration not stated),?,-92.3%,0.8%,-2.6%,1.1%,-2.7
NS(=O)(=O)c1ccc(CNC(=O)c2ccc(NS(=O)(=O)c3ccc4[nH]c(=O)[nH]c4c3)cc2)cc1,-1.7%,-180.3%,?,-1.7%,17.0%,8.4
Cc1[nH]n(-c2ccc([N+](=O)[O-])cc2)c(=O)c1C=NCCN1CCN(C(=O)c2cccc(F)c2)CC1,9.2µM*,-2.3%,?,20.9%,14.6µM*,11.8
COc1ccc(NC(=O)/C(C#N)=C/c2ccc(Sc3nncn3C)c([N+](=O)[O-])c2)cc1,25.9µM*,?,?,?,16.4µM*,?
CCCNC(=O)C1(C)CCCN(Cc2csc3ccccc23)C1 (configuration not stated),?,·,·,·,?,23.5
COCCNC(=O)/C(C#N)=C/c1cn(CC(=O)NCc2ccco2)c2ccccc12,-26.5%,0.1%,?,16.4%,3.8%,29.5

# High-throughput results (PubChem BioAssay)
